Compounds with a hit are over-represented: about 1.4% of the library has one in this group of screens.
PINK1 expr mod: modulators of PINK1 expression; PINK1 immunofluorescence, high-content cytometry, 24 h; Potency, µM (top dose mostly 76.6 µM), for inactives: at the highest dose activation (PINK1 increase), most hits filed as activators; 410,000 compounds, 0.2% hits; AID 624263; active means well fitted activation curve with a large enough effect; inconclusive means small, poorly fitted or top-dose-only effect; cell line not stated here; further: potency means the concentration at half of the fitted maximal effect; % of control where 0% means no effect; nearly all actives have a fitted effect of over 65% in size
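A stable cell line was treated with compounds at 5 concentrations for 24 hours, with CCCP as control. PINK1 levels and mitochondrial localization were measured by immunofluorescence with mitochondrial, cell and nuclear markers after fixation, read by laser-scanning cytometry.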
CCT chaperon mod: cytosolic chaperonin activity modulation | activity change, % (test concentration not listed), hits read low | purified chaperonin ATPase assay, HTRF ADP detection, 30 min | 360,000 compounds, 0.3% hits; in the data active means activity change below about -30%; further: on the % scale 0 is the no-effect control and ±100 the full control effect
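Nucleotide hydrolysis assay: TRiC at 20–40 nM final (set by batch activity) with 10 uM ATP, 30 min at 37 °C, in presence of 76 uM compound. Detection by competitive ADP HTRF, 30 min ambient.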
MmCpn inh: M. maripaludis TRiC chaperonin inhibition; Potency, µM (series often up to 76.9 µM), for inactives: at the highest dose activity, negative = inhibition, actives largely listed as inhibitors; 330,000 compounds, 0.031% hits; purified Mm-Cpn ATPase, ADP Transcreener TR-FRET; further: potency means the concentration at half of the fitted maximal effect; on the % scale 0 is the no-effect control and ±100 the full control effect; nearly all actives have a fitted effect of over 80% in size
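Eu-cryptate anti-ADP/ADP-d2 competition gives a ratio inversely related to ADP. Enzyme at 25 nM was pre-exposed to compound for 10 min, then given 10 uM ATP for 30 min, 37°C throughout.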
ASM inhibitor: human S-ASM enzyme inhibition. P17405. placental ASM, HMU-PC fluorogenic substrate, 60 min. Potency, µM (highest dose often 57.5 µM), inactives show at the highest dose activity change, negative = inhibition, hits mostly inhibitors. 340,000 compounds, 0.006% hits. AID 504937; further: potency means the concentration at half of the fitted maximal effect
Target sequence (P17405 47-631 limits assumed): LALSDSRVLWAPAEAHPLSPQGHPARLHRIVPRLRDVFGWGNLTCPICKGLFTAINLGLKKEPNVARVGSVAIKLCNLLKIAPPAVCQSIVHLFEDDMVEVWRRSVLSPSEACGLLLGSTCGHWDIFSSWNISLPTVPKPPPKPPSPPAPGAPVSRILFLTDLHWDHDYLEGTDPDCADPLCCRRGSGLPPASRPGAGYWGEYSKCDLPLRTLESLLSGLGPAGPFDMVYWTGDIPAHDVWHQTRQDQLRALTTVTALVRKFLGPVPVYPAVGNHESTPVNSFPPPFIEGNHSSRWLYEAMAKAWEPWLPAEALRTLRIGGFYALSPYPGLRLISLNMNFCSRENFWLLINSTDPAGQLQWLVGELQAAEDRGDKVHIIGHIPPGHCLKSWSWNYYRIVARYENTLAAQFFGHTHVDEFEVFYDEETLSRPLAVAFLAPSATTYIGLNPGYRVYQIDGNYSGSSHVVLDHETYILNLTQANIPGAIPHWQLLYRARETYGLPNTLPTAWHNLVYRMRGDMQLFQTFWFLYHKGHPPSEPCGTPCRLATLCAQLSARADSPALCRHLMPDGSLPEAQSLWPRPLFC
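qHTS format. ASM enzyme prepared from human placenta hydrolyses the fluorogenic substrate HMU-PC0 (9 uM final) over 60 min at 37 °C after a 10 min compound preincubation.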
12-LOX inh: ALOX12 (human) lipoxygenase inhibition; 580,000 compounds, 1.1% hits; AID 1671190; purified 12hLO, xylenol orange hydroperoxide absorbance; Potency, µM (top dose mostly 108 µM), for the others: at the highest dose activity change, negative = inhibition, actives largely listed as inhibitors; further: potency means the concentration at half of the fitted maximal effect; on the % scale 0 is the no-effect control and ±100 the full control effect
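Purified human 12hLO (150 nM final) in 25 mM Hepes, 0.01% Triton X-100, pH 7.0 was preincubated 15 min at room temperature with compound. Then 40 uM arachidonic acid was added, 30 min. Hydroperoxide was read by Fe-XO absorbance ratio 573/405 nm.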
p53 reactivator: restores transcriptional activity of mutant p53; Potency, µM (doses to about 92.2 µM), for the others: at the top dose activity change, positive = activation, usual class: activators; H1299 p53-A138V BP100-luciferase reporter, luminescence, 24 h; 320,000 compounds, 0.063% hits; further: potency means the concentration at half of the fitted maximal effect; % of control where 0% means no effect; nearly all actives have a fitted effect of over 45% in size
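H1299 (p53-null), stable ts p53-A138V + BP100-Luc; 1000 cells/well, Opti-MEM/10% FBS; cpd 4 pt, 1:5; 24 h, 37 deg C, 5% CO2; detection reagent 10 min RT; luminescence.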
Numbers without * were called inactive; i = inactive; u = inconclusive; x = no result given; ! = repeats disagree; [ ] = remark or other dose. Unless noted, the call rests on the fitted dose curve; in most records, active means well fitted curve in the direction sought with a large enough effect; inconclusive means small, poorly fitted or top-dose-only effect, or another doubt; inactive means no such curve, though single readings can be large; an effect the other way counts as inactive or inconclusive.

SMILES	PINK1 expr mod	CCT chaperon mod	MmCpn inh	ASM inhibitor	12-LOX inh	p53 reactivator
COc1cc(/C=C/c2nc3ccccc3s2)cc(OC)c1	x	x	x	x	12%	x
Cc1c(C(=O)N(C)Cc2nc3ccsc3c(=O)[nH]2)cnn1-c1ccccc1F	x	x	x	x	12%	x
COc1ccc(CC(=O)Nc2ccc3c(C)cc(=O)oc3c2)cc1OC	9%	0	-3%	71%	9%	-1%
COc1ccccc1C1CN(c2ccccc2)N=C1c1cccs1 (centres undefined)	8%[38.3 µM]	-1	-5%	i	6.3µM*	1%
CC(C)(C)c1ccc(Cc2n[nH]c(=S)[nH]c2=O)cc1	1%	6	1%	-16%	16µM*	-3%
S=c1[nH]c2ccccc2s1	x	x	x	x	28µM*!	x
CCNC(=O)O[C@@H]1CO[C@H]2[C@@H]1OC[C@@H]2NC(=S)Nc1ccc(N(C)C)cc1	x	x	x	x	112µM*	x
CCN1C(=O)/C(=C2\C=Cc3cc(C)ccc3N2CC)OC1=S	4%	-1	0%	-6%	21%	16%
COC(=O)C1CCN(c2nc3ccccc3nc2C(C#N)C(=O)NCc2ccccc2)CC1 (centres undefined)	x	x	x	x	-62%	x
CCN1C(=S)N[C@@H](c2ccccc2)C(C(=O)OC)=C1C	0%	0	u	1%	-28%	6%
C[n+]1cn(CC(O)COCc2ccccc2)c2ccccc21 (centres undefined)	0%	-1	2%	-5%	40µM*	-5%
O=S(=O)(O)c1ccc2c(N=Nc3ccc(S(=O)(=O)O)c4ccccc34)c(O)c(S(=O)(=O)O)cc2c1	-1%	x	x	x	x	x
S=C(NCc1ccccc1)N/N=C/c1ccccn1	x	x	x	x	-29%	x
CSc1c[n+]2c(n1C)CCC2	-1%[38.3 µM]	2	0%	4%	45µM*	-7%
CCOC(=O)c1ccccc1NC(=O)c1cncc(Br)c1	4%	-37*	-18%	3%	-8%	3%
CCCCOc1ccc(CNC(=S)N/N=C/c2ccc(OC)c(OC)c2)cc1	3%	-5	-1%	u	28µM*	0%
O=C(Nc1ccccc1C(=O)O)c1cccc(NS(=O)(=O)c2ccc(Br)cc2)c1	3%	-1	3%	6%	40µM*	18%
N#C/C(C(N)=O)=c1/ccc2c(c1)N1C3=C(CCCC3)CC3CCCCC31N=2 (centres undefined)	0%	-37*	-6%	-8%	7%	0%
Clc1cccc(N/N=C/c2ccncc2)c1	0%	0	1%	-1%	u	0%
CCc1ccccc1NC(=O)C1CCCC1	3%	1	x	-1%	10%	x
CCc1ccc(C(=O)Oc2ccc3ccccc3c2)cc1	x	x	x	x	-2%	x
O=C1NCCN1C1CCN(Cc2cccc3ccccc23)CC1	x	x	x	x	3%[12.5 µM]	x
Cc1ccc(N(CC(O)COCc2ccco2)S(=O)(=O)c2ccc(C)cc2)cc1 (centres undefined)	0%[38.3 µM]	0	0%	-9%	35µM*	3%
CN1C[C@@H](NC(=O)c2ccccn2)C[C@H]1c1nc(-c2ccc(OC(F)(F)F)cc2)no1	x	x	x	x	74%[176 µM]	x
OCCC1CN(Cc2cc(F)ccc2-n2cccn2)CCN1C1CCCC1 (centres undefined)	-1%	-30*	0%	1%	0%	-2%
SMILES	PINK1 expr mod	CCT chaperon mod	MmCpn inh	ASM inhibitor	12-LOX inh	p53 reactivator
Cc1ccc(NC(=S)Nc2ccc(OC(F)F)c(Cl)c2)cc1F	16µM*	0	0%	-4%	u	3%
O=C(Nc1ccc(Nc2ccccc2)cc1)c1ccc(Br)o1	2%	-3	0%	-13%	0%	32µM*
Cc1ccc(N2C(=O)[C@@H]3[C@H](C2=O)C2CCCN2[C@@H]3C(=O)c2ccccc2)cc1 (some centres undefined)	7%	2	1%	-2%	45µM*	-3%
COc1ccc(OCCSC2=NCC(C)(C)CN2)cc1	x	x	x	x	35µM*	x
N=C1/C(=C\c2coc3ccccc3c2=O)C(=O)N=C2SC=CN12	13%	-2	-4%	4%	20µM*	6%
O=C1CC(c2cc(Cl)ccc2F)c2c(n3c(nc4ccccc43)[nH]c2=O)N1 (centres undefined)	x	x	x	x	7%	x
COc1ccc(-c2noc([C@@H]3C[C@@H](O)CN3Cc3ccc(CO)o3)n2)cc1	x	x	x	x	45µM*	x
CCCCN1CCN(c2nc3c(c(=O)[nH]c(=O)n3C)n2Cc2ccccc2)CC1	x	x	x	x	3%	x
O=C(OCCN1CCOCC1)c1ccc(OCCN2CCOCC2)cc1	0%	1	-3%	3%	u	0%
Cc1ccc(C2=N/C(=C\c3ccc(F)cc3)C(=O)N2)cc1	3%	-44*	-1%	183%	2%	28%
COc1ccccc1-c1nc(C(=O)NCCc2ccc(Cl)cc2)n2ccncc12	x	x	x	x	-2%[6.33 µM]	x
COc1ccc2[nH]c(C(=O)Nc3ccc(F)cc3Br)cc2c1	2%	-50*	u	8%	117%	6%
COc1ccc2nc(/C(C#N)=C\c3ccc(I)cc3)[nH]c2c1	x	x	x	x	-30%	x
CCOC(=O)Cc1cc(=O)n(-c2nc3ccccc3s2)[nH]1	-1%	-9	-1%	0%	7.9µM*	10%
CN(C)C[C@@H]1CN(c2ccccn2)C[C@H]1NC(=O)c1cccn1C	x	x	x	x	12%	x
O=C(CCc1ncc(-c2ccc(Cl)cc2)o1)N1CCOCC1	x	x	x	x	2%	x
O=C(/C(=N/N=C/c1ccc(O)c(O)c1)c1ccccc1)c1ccccc1	23%	0	1%	u	40µM*	u
CCc1ccc(NC(=S)/N=C(\N)Nc2nc(C)c3cc(CC)ccc3n2)cc1	0%	0	-11%	-3%	35µM*	-1%
COC(=O)C(C#N)c1nc2ccccc2nc1NCC(C)(C)CN(C)C (centres undefined)	x	x	x	x	20%	x
Cn1c(O)c(N=Nc2ccc(F)cc2)c2ccccc21	1%	2	-2%	-21%	18µM*	-2%
Cc1cccc(C(=O)Nc2ccc(C3(C(=O)NCCC(C)C)CCCCC3)cc2)c1	x	x	x	x	7.9µM*	x
N#Cc1cccc(OCC(=O)c2ccc3c(c2)CCCC3)c1	x	x	x	x	-18%	x
CCn1c(CCCOc2ccc(Cl)cc2Cl)n[nH]c1=S	-2%	2	2%	-7%	25µM*!	3%
Nc1nccnc1C(=O)NCC#Cc1cccc(C(F)(F)F)c1	x	x	x	x	15%	x

Screening results (PubChem)
